# Source: PubChem
# Hits are enriched below; roughly 7.4% of the tested compounds scored in any of these assays.
# Shh pathway inh – Hedgehog pathway signaling inhibitors, primary screen, luminescence, Shh-LIGHT2 cells, Gli-luciferase | Shh-LIGHT2 Gli-luciferase reporter, 30 h | inhibition, % (no concentration beside the values) | actives 2.1% (n = 22,000);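 active = mean inhibition across valid replicates above about 65%, limit read from the data; inconclusive = mean under the limit, yet half or more replicates past it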;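 note: pathway switched on by Shh-conditioned medium diluted 1 in 25 in low serum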
# YB-1 expression – inhibitors of YB-1 gene expression, primary screen, cell-based, fluorescence | U2OS, qRT-PCR YB-1 vs CDIP delta delta Cp, 16 h; hits give high values; zero = DMSO, each unit about twofold | delta delta Cp (YB-1 minus CDIP) (test concentration not listed) | actives 0.37% (n = 30,000);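 active = delta delta Cp rounded down to an integer at or above 3, about 3 SD of DMSO wells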;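 note: higher means less YB-1 transcript or more CDIP transcript relative to DMSO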
# NOMO-1 viab – NOMO-1 AML cell viability reduction, primary screen, STK33 inhibitor project, CellTiter-Glo luminescence. NOMO-1 AML viability, 72 h. inhibition, % (test concentration not listed). actives 7.5% (n = 37,000). AID 2330, 2010; in the data active = inhibition above about 80%; inconclusive = no clear call, values can overlap the other calls
# PD-1 reversal – activators reversing PD-1 mediated T-cell inhibition, primary screen, luminescence, primary human CD4 T cells, PD-L1 beads; AID 2316, 2010; CellTiter-Glo 96 h; 29,000 tested, under 10 active; activation, % (concentration not given with the values); call rule not given here;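 note: 0% = median vehicle wells and 100% = positive control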
# MITF inhib – inhibitors of MITF, primary screen, MITF inhibitor project, cell-based, luminescence; inhibition, % (concentration not given with the values); actives 0.28% (n = 37,000); TRPM1 promoter luciferase, 24 h; in the data active = inhibition above about 85%; inconclusive = no clear call, values can overlap the other calls; inactive = below about 68%;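 note: human melanocyte line stably carrying TRPM1 promoter luciferase reporter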
# Active calls of the source: *; ? = inconclusive; · = not tested or not shown.
SMILES,Shh pathway inh,YB-1 expression,NOMO-1 viab,PD-1 reversal,MITF inhib
C[C@H](CO)N1C[C@H](C)[C@H](CN(C)S(=O)(=O)c2ccc(Cl)cc2)Oc2c(NS(=O)(=O)c3cccs3)cccc2C1=O,77*,0.081,7,-1,12
COc1ccc(NC(=O)Nc2cccc3c2O[C@H](CN(C)Cc2ccc(Oc4ccccc4)cc2)[C@H](C)CN([C@@H](C)CO)C3=O)cc1,36,0.13,113*,-4,2
C[C@H]1CN([C@@H](C)CO)C(=O)c2cccc(NC(=O)Nc3cccc4ccccc34)c2O[C@H]1CN(C)Cc1ccc(Oc2ccccc2)cc1,-30,-0.78,93*,-3,17
C[C@H]1CN([C@@H](C)CO)C(=O)Cc2cc(NC(=O)C3CC3)ccc2O[C@H]1CN(C)Cc1ccc(C(=O)Nc2ccccc2N)cc1,·,-0.39,128*,-2,15
C[C@@H]1CN([C@@H](C)CO)C(=O)c2cccc(NC(=O)Nc3ccc(C(F)(F)F)cc3)c2O[C@@H]1CN(C)Cc1ccc2c(c1)OCO2,8,0.34,106*,-2,-2
C[C@H]1CN([C@@H](C)CO)C(=O)c2cc(NS(C)(=O)=O)ccc2O[C@@H]1CN(C)Cc1ccc2c(c1)OCO2,·,-0.2,0,·,2
C[C@@H]1CN([C@@H](C)CO)C(=O)c2cc(NC(=O)C3CCCCC3)ccc2O[C@H]1CN(C)C(=O)Nc1cccc2ccccc12,·,5.6*,13,1,-2
C[C@@H]1CCCCO[C@@H](CN(C)Cc2ccncc2)[C@@H](C)CN([C@H](C)CO)C(=O)c2cc(NC(=O)C3CCCCC3)ccc2O1,-18,0.16,8,0,-3
CC(C)NC(=O)Nc1ccc2c(c1)C(=O)N([C@H](C)CO)C[C@@H](C)[C@H](CN(C)Cc1ccc(C(=O)O)cc1)O2,-39,0.013,-3,2,1
C[C@@H]1CN([C@H](C)CO)C(=O)c2cccc(NC(=O)c3nc4ccccc4s3)c2O[C@H]1CN(C)Cc1ccc2c(c1)OCO2,-18,-0.13,98*,-5,41
COc1ccc(NC(=O)Nc2cccc3c2O[C@@H](CN(C)Cc2ccc(-c4ccccc4)cc2)[C@H](C)CN([C@@H](C)CO)C3=O)cc1,-21,-0.25,18,·,1
Cc1noc(C)c1S(=O)(=O)N(C)C[C@@H]1Oc2ccc(NC(=O)C3CC3)cc2CC(=O)N([C@H](C)CO)C[C@@H]1C,70*,-0.17,25,·,-11
Cc1ccc(S(=O)(=O)Nc2ccc3c(c2)C(=O)N([C@@H](C)CO)C[C@@H](C)[C@@H](CN(C)Cc2ccc(Cl)c(Cl)c2)O3)cc1,15,0.47,117*,-2,75
N=c1oc2ccc3ccccc3c2cc1C(=O)Nc1ccccc1,4,-0.57,115*,0,11
CCCCOc1cc(C(=O)NCCN(CC)CC)c2ccccc2n1,0,0.088,-9,·,-10
C[C@@H]1CN([C@@H](C)CO)C(=O)c2cccc(NS(C)(=O)=O)c2O[C@H]1CN(C)Cc1ccc2c(c1)OCO2,-18,-0.2,-18,·,-2
CCN(C(=S)Nc1ccc(C)cc1)c1ccccc1,-54,0.35,11,-3,0
C[C@@H]1CN([C@H](C)CO)C(=O)c2cc(NC(=O)Cc3ccccc3)ccc2O[C@H]1CN(C)Cc1ccncc1,·,-0.051,11,0,4
COc1ccc(S(=O)(=O)Nc2ccc3c(c2)CC(=O)N([C@@H](C)CO)C[C@H](C)[C@@H](CN(C)Cc2ccc(-c4ccccc4)cc2)O3)cc1,17,0.022,125*,·,43
C[C@H]1CN([C@@H](C)CO)C(=O)c2cccc(NC(=O)CCCCCC(=O)Nc3ccccc3N)c2O[C@@H]1CN(C)CC1CC1,·,0.17,120*,-1,41
COC(=O)CNC(=O)c1cn(-c2ccccc2)nc1-c1ccc(OC)cc1,·,·,113*,0,-8
CCOc1ccc(C(=O)CSc2nnc(-c3ccncc3)n2-c2ccc(C)cc2)cc1,·,·,-13,1,-2
CNC[C@@H]1Oc2c(NS(=O)(=O)c3ccc(OC)cc3)cccc2C(=O)N([C@@H](C)CO)C[C@@H]1C,-13,-0.13,-12,2,-5
C[C@@H]1CCCCO[C@@H](CN(C)Cc2ccc(Cl)c(Cl)c2)[C@@H](C)CN([C@H](C)CO)C(=O)c2cc(NC(=O)NC3CCCCC3)ccc2O1,·,-0.54,112*,-1,25
COc1ccc(-c2nnnn2C)cc1S(=O)(=O)NCc1ccccc1,·,·,10,2,-11
SMILES,Shh pathway inh,YB-1 expression,NOMO-1 viab,PD-1 reversal,MITF inhib
C[C@@H]1CCCCO[C@H](CN(C)Cc2ccc(C(F)(F)F)cc2)[C@@H](C)CN([C@H](C)CO)C(=O)c2cc(NS(=O)(=O)c3ccc(Cl)cc3)ccc2O1,21,-0.33,82*,·,14
Fc1ccc(C=Nc2ccc3ccccc3c2)cc1,-32,0.21,17,-1,7
C[C@H]1CN([C@@H](C)CO)C(=O)c2cccc(NC(=O)c3ccncc3)c2O[C@H]1CN(C)Cc1ccc(C(=O)Nc2ccccc2N)cc1,·,-0.71,36,-3,-22
C[C@@H]1CN([C@H](C)CO)C(=O)c2cccc(NC(=O)c3ccc(-c4nccs4)cc3)c2O[C@H]1CN(C)Cc1ccc(-c2ccccc2)cc1,16,0.17,24,-2,8
Cc1ccc(F)c(NC(=O)CSc2nnnn2-c2ccccc2)c1,·,·,26,0,-19
COc1ccc(C(O)CNC(=O)/C=C/c2ccccc2)cc1 (centres undefined),32,0.056,112*,0,10
O=C(Nc1ccccc1Cl)c1cc2ccccc2cc1O,·,-0.35,132*,-4,36
Cc1noc(C)c1NC(=O)N(C)C[C@H]1Oc2ccc(NC(=O)Cn3cnnn3)cc2C(=O)N([C@@H](C)CO)C[C@@H]1C,4,3.9*,-4,1,-2
C[C@H](CO)N1C[C@H](C)[C@H](CN(C)Cc2ccc(-c3ccccc3)cc2)Oc2ccc(NC(=O)Nc3ccccc3)cc2CC1=O,6,0.16,113*,1,17
Cc1cc(C(=O)Nc2cccc3c2O[C@H](CN(C)Cc2ccc(Oc4ccccc4)cc2)[C@H](C)CN([C@@H](C)CO)C3=O)n(C)n1,-20,-0.37,2,1,-16
